This is an account of results in PubChem BioAssay (NCI).

About 83,000 compounds went through this panel and 20% of them were active in at least one assay; those are over-represented in the sample as a whole.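 Results are percent growth after 48 hours of single-concentration exposure. 100 means growth as in untreated cells, lower positive values show inhibition; negative values down to -100 show cell death.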 A number with no mark means an inactive call. Active and inactive are the calls of the source. The calls were made as follows: active = growth percent below 10; inactive = the rest.

Some test systems named below: RPMI-8226 leukemia; OVCAR-8 ovarian; OVCAR-5 ovarian; OVCAR-4 ovarian; SK-OV-3 ovarian; IGROV1 ovarian; OVCAR-3 ovarian; HS 578T breast; NCI/ADR-RES ovarian; T-47D breast; BT-549 breast; MDA-MB-435 melanoma; SW-620 colon; MCF7 breast; HCT-116 colon; HCC-2998 colon; KM12 colon.
What all share (experiment): NCI-60 one-dose screen, 48 h (100 = growth as untreated, 0 = no growth, -100 = all killed)
What all share (details): 10 µM unless noted

Consider `CCC(C)CC(C)C(=O)c1c(O)ccn(OC)c1=O` (stereo not given), for which the growth is 69.3% in the assay on RPMI-8226 leukemia; 66.3% with OVCAR-8 ovarian; 86.8% with OVCAR-5 ovarian; 44.9% with OVCAR-4 ovarian; 86.7% in the assay on SK-OV-3 ovarian; 65% with IGROV1 ovarian. The growth in the assay with OVCAR-3 ovarian was 47.1%; in the assay with HS 578T breast, 93.2%; in the assay with NCI/ADR-RES ovarian, 57.1%; in the assay with T-47D breast, 82.9%; in the assay with BT-549 breast, 78.1%; in the assay with MDA-MB-435 melanoma, 73.6%. The growth in the assay with SW-620 colon is 61.8%; in the assay with MCF7 breast, 74.3%; with HCT-116 colon, 47.6%; in the assay with HCC-2998 colon it was 95.7%; in the assay with KM12 colon, 102%.
For `Cc1nc2cc(NC(=O)CN3CCN(CCN4C(=O)c5cccc6cccc(c56)C4=O)CC3)ccc2s1`, the growth in the assay on RPMI-8226 leukemia was 28.9%; with OVCAR-8 ovarian, 30.2%; with OVCAR-5 ovarian, 72%; in the assay with OVCAR-4 ovarian, 61.4%; in the assay on SK-OV-3 ovarian, 66.3%; in the assay with IGROV1 ovarian it was 44%. Also, the growth was 74.3% in the assay on OVCAR-3 ovarian; 69.5% in the assay with HS 578T breast; 45.9% in the assay on NCI/ADR-RES ovarian; 50.7% in the assay on T-47D breast; 70.1% with BT-549 breast; 57.8% in the assay with MDA-MB-435 melanoma. The growth is 31.4% in the assay with SW-620 colon; 32.5% in the assay with MCF7 breast; 22.3% in the assay on HCT-116 colon; 59.4% with HCC-2998 colon; 51.6% in the assay with KM12 colon.
On to `O=C1C(Cl)=C(N=Nc2c(Cl)c(O)c3ccccc3c2O)C(=O)c2ccccc21`, for which the growth with RPMI-8226 leukemia was 69.2%; in the assay with OVCAR-8 ovarian, 79.1%; in the assay on OVCAR-5 ovarian, 121%; with OVCAR-4 ovarian it was 72.3%; with SK-OV-3 ovarian, 89.8%; in the assay on IGROV1 ovarian, 60.1%. Moreover, the growth is 24.3% with OVCAR-3 ovarian; 55.3% with HS 578T breast; 73.8% in the assay on NCI/ADR-RES ovarian; 66.9% in the assay on T-47D breast; 62% in the assay with BT-549 breast; -31.7% (active) in the assay on MDA-MB-435 melanoma. Further, the growth in the assay with SW-620 colon was 90%; with MCF7 breast, 62.6%; with HCT-116 colon, 70.4%; in the assay with HCC-2998 colon, 74.4%; in the assay with KM12 colon, 86.4%.
As to `COc1cc(Oc2cc(-c3cccnc3)ccc2NC(=O)Nc2ccc(F)cc2F)cc(OC)c1OC`, the growth in the assay with RPMI-8226 leukemia is 93.6%; with OVCAR-8 ovarian, 92.8%; with OVCAR-5 ovarian, 117%; in the assay on OVCAR-4 ovarian, 113%; in the assay with SK-OV-3 ovarian, 89.1%; with IGROV1 ovarian, 116%. For the same compound, the growth is 102% in the assay with OVCAR-3 ovarian; 99.9% with HS 578T breast; 95.2% in the assay on NCI/ADR-RES ovarian; 71.5% in the assay with T-47D breast; 103% with BT-549 breast; 109% in the assay on MDA-MB-435 melanoma. Further, the growth in the assay on SW-620 colon was 104%; in the assay with MCF7 breast it was 94.2%; with HCT-116 colon, 97.8%; with HCC-2998 colon, 106%; in the assay with KM12 colon, 108%.
For the compound `COc1ccc(COC(C)=O)cc1`, the growth was 103% in the assay with RPMI-8226 leukemia; 106% with OVCAR-8 ovarian; 98.1% in the assay on OVCAR-5 ovarian; 120% in the assay on OVCAR-4 ovarian; 113% in the assay with SK-OV-3 ovarian; 142% in the assay with IGROV1 ovarian. For the same compound, the growth was 110% in the assay on OVCAR-3 ovarian; 105% in the assay with HS 578T breast; 116% with NCI/ADR-RES ovarian; 102% with T-47D breast; 99.7% in the assay with BT-549 breast; 111% in the assay with MDA-MB-435 melanoma. Further, the growth with SW-620 colon is 98.8%; in the assay on MCF7 breast it was 102%; with HCT-116 colon, 107%; with HCC-2998 colon, 114%; in the assay with KM12 colon it was 104%.
For `Cc1c(NCc2nnc3n(Cc4ccccc4)c(=O)c4c5c(sc4n23)CCCC5)c(=O)n(-c2ccccc2)n1C`, the growth in the assay with RPMI-8226 leukemia was 97.5%; with OVCAR-8 ovarian, 86.3%; in the assay on OVCAR-5 ovarian, 107%; in the assay on OVCAR-4 ovarian, 74.7%; in the assay with SK-OV-3 ovarian it was 120%; with IGROV1 ovarian, 79.2%. In addition, the growth with OVCAR-3 ovarian is 87.3%; with HS 578T breast it was 90.7%; in the assay with NCI/ADR-RES ovarian, 85.6%; with T-47D breast, 84%; in the assay on BT-549 breast it was 91.7%; in the assay with MDA-MB-435 melanoma it was 73.5%. In addition, the growth in the assay with SW-620 colon was 103%; in the assay on MCF7 breast it was 85.1%; in the assay with HCT-116 colon, 88.1%; in the assay on KM12 colon, 98.8%.
On to `O=C1c2ccccc2C(=O)c2c1cccc2-n1nnc2ccccc21`, for which the growth in the assay on RPMI-8226 leukemia is 59.8%; with OVCAR-8 ovarian, 102%; with OVCAR-5 ovarian, 105%; in the assay with OVCAR-4 ovarian it was 97.5%; in the assay with SK-OV-3 ovarian, 119%; in the assay with IGROV1 ovarian it was 82.9%. The growth in the assay with OVCAR-3 ovarian is 115%; in the assay with HS 578T breast, 94.2%; in the assay on NCI/ADR-RES ovarian it was 107%; in the assay on T-47D breast, 93.5%; in the assay on BT-549 breast it was 113%; with MDA-MB-435 melanoma, 121%. The growth in the assay on SW-620 colon is 105%; with MCF7 breast, 112%; with HCT-116 colon, 86.5%; in the assay on KM12 colon it was 110%.
For `COc1cc2c(cc1OC)C1CCN3C(=O)CCC3N1CC2` (stereo not given), the growth in the assay with RPMI-8226 leukemia was 102%; in the assay on OVCAR-8 ovarian it was 113%; in the assay with OVCAR-5 ovarian, 109%; in the assay on OVCAR-4 ovarian, 116%; in the assay on SK-OV-3 ovarian, 112%; in the assay on IGROV1 ovarian, 125%. Besides, the growth with OVCAR-3 ovarian is 113%; with HS 578T breast, 97.9%; in the assay with NCI/ADR-RES ovarian, 99.6%; in the assay with T-47D breast it was 105%; with BT-549 breast it was 107%; in the assay with MDA-MB-435 melanoma it was 113%. For the same compound, the growth in the assay on SW-620 colon was 106%; in the assay on MCF7 breast, 103%; in the assay with HCT-116 colon it was 109%; with HCC-2998 colon, 101%; with KM12 colon it was 109%.
Turning to `COc1ccc(-c2cncn2-c2ccc(-c3nc4cc(OC)c(OC)c(OC)c4s3)cc2)cc1N`, the growth with RPMI-8226 leukemia was 62.2%; in the assay with OVCAR-8 ovarian, 37.1%; in the assay on OVCAR-5 ovarian, 96.4%; in the assay with OVCAR-4 ovarian it was 46.7%; with SK-OV-3 ovarian it was 103%; in the assay with IGROV1 ovarian, 58.8%. Moreover, the growth in the assay with OVCAR-3 ovarian is 44.2%; with HS 578T breast it was 74.7%; with NCI/ADR-RES ovarian, 52.4%; with T-47D breast, 50.5%; in the assay on BT-549 breast, 31.5%; in the assay with MDA-MB-435 melanoma, 47.6%. Also, the growth was 63.6% in the assay on SW-620 colon, 39.9% with MCF7 breast, 36.3% with HCT-116 colon and 51.8% with KM12 colon.
